From PubChem
This excerpt belongs to a sample that is enriched for hits.
Giardia kill – Giardia lamblia killing. Giardia lamblia trophozoite viability. activity change, % at 7.66 µM, hits read low. hit rate 0.15% among 340,000; in the data active = activity change below about -80%; inconclusive = between about -30% and that limit;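 note: parasites exposed to compound for two days anaerobically before the ATP read; % is set by controls: 0 for no effect and ±100 for the full control effect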
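ATP-content bioluminescence gauges trophozoite survival. Cells (100/well) receive compound and incubate anaerobically for 48 hrs at 37 deg C; detection reagent follows for 15-30 min at room temperature.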
a7 integrin act – activates integrin-mediated alleviation for muscular dystrophy. alpha7betagal myoblasts, beta-gal FDG fluorescence, 48 h. hit rate 0.064% among 350,000. Potency, µM (titrated, usually from 38.3 µM), without a hit: top-dose activation, hits mostly activators;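 note: potency is the fitted concentration of half-maximal effect; 100% = response of the positive control SU9516; nearly all actives have a fitted effect of over 60% in size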
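Alpha7betagal+/- myoblasts (passage 13) were plated 16-24 hr, then exposed to compounds (1:260 dilution of DMSO stock) for 48 hours at 37C. After MPER lysis, β-galactosidase reporter activity was read as FDG fluorescence (ex 480/em 540) after 30 minutes.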
ERG Ets-DNA blk – blocks human ERG Ets domain binding to DNA; Potency, µM (highest dose often 76.9 µM), for the others: at the highest dose FP activity, negative = inhibition, actives largely listed as inhibitors; fluorescence polarization, His-ERG Ets domain / labelled DNA; P11308; AID 624246; hit rate 0.028% among 370,000; active = well fitted inhibition curve with a large enough effect in the polarisation, with a control signal flat; inconclusive = small, poorly fitted or top-dose-only effect, or effect the other way, or a change in a side signal; inactive = no such curve, though single readings can be large or run the other way; the % refers to the polarisation;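 note: polarization taken with two DNA probes labelled with fluorescein and Texas red; potency is the fitted concentration of half-maximal effect; % of control where 0% means no effect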
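His-tagged ERG Ets domain (1 uM in the protein solution; 300mM KCl, 50mM Tris-HCl, 1mM EDTA, 1mM DTT, pH 7.5) received compound, then a probe mix of 5 nM fluorescein-DNA and 100nM Texas-615-DNA. Fluorescence polarization was read for both dyes.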
Gal4-VP16 FLuc – inhibits Gal4-VP16 luciferase reporter, ROR gamma counter-screen. Drosophila S2 Gal4-VP16 UAS-luciferase, luminescence, 20 h. Potency, µM (top dose mostly 53.6 µM), without a hit: at the highest dose activity, negative = inhibition, usual class: inhibitors. hit rate 3.5% among 310,000. AID 2546;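 note: Gal4-VP16 expression switched on by copper sulfate through the metallothionein promoter; potency is the fitted concentration of half-maximal effect; % is set by controls: 0 for no effect and ±100 for the full control effect; nearly all actives have a fitted effect of over 50% in size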
RORgamma inh – ROR gamma (mouse) transcription inhibition; Drosophila S2 Gal4-RORgamma UAS-luciferase reporter, 20 h; Potency, µM (top dose mostly 53.6 µM), for the others: top-dose activity change, negative = inhibition, hits mostly inhibitors; hit rate 5.4% among 310,000; note: potency is the fitted concentration of half-maximal effect; % is set by controls: 0 for no effect and ±100 for the full control effect; nearly all actives have a fitted effect of over 60% in size
Target sequence (P51450 whole entry, looked up, the tested form may be a part): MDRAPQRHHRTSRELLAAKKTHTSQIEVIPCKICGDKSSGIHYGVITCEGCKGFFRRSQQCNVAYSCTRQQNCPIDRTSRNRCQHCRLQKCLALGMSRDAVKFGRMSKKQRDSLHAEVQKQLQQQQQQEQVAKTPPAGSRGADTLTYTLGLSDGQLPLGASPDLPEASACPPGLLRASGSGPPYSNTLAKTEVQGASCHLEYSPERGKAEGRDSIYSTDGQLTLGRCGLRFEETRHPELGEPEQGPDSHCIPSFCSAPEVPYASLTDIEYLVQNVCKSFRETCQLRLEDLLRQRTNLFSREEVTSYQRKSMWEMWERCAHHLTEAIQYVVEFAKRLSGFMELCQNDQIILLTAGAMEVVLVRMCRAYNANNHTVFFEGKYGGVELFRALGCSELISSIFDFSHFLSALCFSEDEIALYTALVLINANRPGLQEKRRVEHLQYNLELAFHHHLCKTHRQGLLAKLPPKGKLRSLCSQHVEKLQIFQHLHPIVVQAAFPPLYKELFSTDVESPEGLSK
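In this cell-based reporter format, copper sulfate (700 uM final) drives Gal4–ROR gamma fusion expression from a metallothionein promoter in Drosophila Schneider cells; compounds preincubated 1 hr, reporter read after 20 hr at ambient temperature.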
* marks the source's active call; other numbers are inactive results; ? = inconclusive; / = no result given; ! = a repeat was not active; [ ] = dose if it differs, or a comment. Unless noted, calls come from the whole dose curve; as a rule, active = well fitted curve in the direction sought with a large enough effect; inconclusive = small, poorly fitted or top-dose-only effect, or another doubt; inactive = no such curve, though single readings can be large; an effect the other way counts as inactive or inconclusive.

SMILES	Giardia kill	a7 integrin act	ERG Ets-DNA blk	Gal4-VP16 FLuc	RORgamma inh
CCNC(=O)C/C(C)=N/NC(=O)C1CCCCC1	2.6	9.9%	6.9%	?	11.2µM*
COc1ccc(CCn2c(-c3ccncc3)n[nH]c2=S)cc1OC	-23.9	5.2%	0.1%	9.2%	-15.4%
COc1ccc(N2C(=O)CC(Sc3nnc(-c4ccccc4)o3)C2=O)cc1 (centres undefined)	9.9	-71.4%	7.9%	?	5.62µM*
O=C(Oc1ccc(OC(=O)C2CCC2)cc1)C1CCC1	8.8	-39.2%	7.2%	22.4µM*	11.2µM*
COc1cc(NC(=S)Nc2ccc(N(C)C(C)=O)cc2)cc(OC)c1	10.7	33.7%	-4.8%	2.3%	?
CC(=O)c1cccc(NC(=O)C(=O)Nc2cccc3ccccc23)c1	0.3	8.91µM*	8.9%	?	?
COCCCNC(=O)c1ccc2c(=O)n(CC3CCCO3)c(=S)[nH]c2c1 (centres undefined)	-2.9	-18.4%	7.9%	-9.0%	-23.2%
CCOC(=O)C1=C(Cc2ccc(Cl)cc2)C(=O)c2ccccc2C1=O	7.1	-57.3%	13.2%	?	8.91µM*
O=C(Nc1nc2ccccc2s1)c1cnccn1	-13.5	-17.8%	/	5.01µM*	3.16µM*
Cc1nc(Nc2ccccc2)sc1-c1ccccc1	-25.2	-6.5%	1.5%	11.2µM*	11.2µM*
CCCC1=NN(C(=O)C(=O)Nc2ccc(Br)cc2)C(O)(C(F)(F)F)C1 (centres undefined)	-3.5	-19.3%	-7.9%	5.01µM*	0.794µM*
COc1ccc(OC)c(CCNc2ncnc3onc(C)c23)c1	/	/	-3.8%	/	/
CCN1C(=O)[C@@H]2[C@@H](c3ccc(-c4ccc(Cl)c(Cl)c4)c(OC)c3)N3CCC[C@@]3(C(=O)OC)[C@@H]2C1=O	3.6	0.0%	12.8%	/	/
COCCNC(=O)CSc1nc2cc3c(cc2c(=O)n1Cc1ccc(C(=O)NCCc2ccc(OC)c(OC)c2)cc1)OCO3	/	/	1.7%	/	/
Oc1c(N=NC(=S)Nc2ccccc2F)c2ccccc2n1Cc1ccc(Cl)cc1	12.6	0.0%	-3.4%	-14.0%	3.98µM*
O=C(N/N=C/c1cccc2ccccc12)c1ccccc1Cl	-5.9	?	0.0%	3.1%	-32.5%
CN(C)S(=O)(=O)c1cccc(NC(=O)CN2C(=O)NC(Cc3c[nH]c4ccccc34)C2=O)c1 (centres undefined)	12.0	44.1%	6.6%	-1.8%	4.1%
COc1cc(C2NC(=O)C(C#N)=C(S)N2c2ccccc2)ccc1OC(C)C (centres undefined)	-1.6	-34.8%	-2.5%	?	10µM*
N/C(COc1cccc(C(F)(F)F)c1)=N\NC(=O)c1cccnc1Oc1ccccc1	-7.6	7.9%	0.7%	1.26µM*	0.501µM*
COc1ccccc1-c1cc(C(=O)N/N=C/c2ccoc2)c2ccccc2n1	27.6	-20.2%	4.1%	?	11.2µM*
CCN1CCN(CCOc2ccc(Cl)cc2)CC1	-7.0	-36.0%	2.7%	5.1%	-0.1%
O=c1cc(-c2ccccc2O)oc2ccc3ccccc3c12	/	/	/	7.08µM*	6.31µM*
COc1cccc(NC(=O)N2CCN(c3nc(-c4cccc(OC)c4)cs3)CC2)c1	2.9	-17.5%	6.0%	-8.7%	-0.7%
COc1ccc(NC(=O)C(=O)Nc2cccc3cccnc23)cc1OC	32.4	5.2%	6.1%	2.82µM*	1.78µM*
Cc1cc(C)nc(N2CCC(C(=O)Nc3nnc(C)s3)CC2)n1	12.7	4.2%	-8.7%	-4.3%	4.4%
SMILES	Giardia kill	a7 integrin act	ERG Ets-DNA blk	Gal4-VP16 FLuc	RORgamma inh
COc1ccc(NC(=O)Cn2nnc(C(=O)NCc3cccs3)c2N)cc1Cl	-10.8	-23.6%	-2.6%	-2.0%	0.5%
COCCCNC(=O)c1ccc2c(=O)n(C3CCCC3)c(=S)[nH]c2c1	13.7	-7.0%	0.0%	?	14.1µM*
Cc1cc2c(cc(C(=O)NCCCN3CCOCC3)n2Cc2ccc(Cl)cc2)o1	18.1	0.5%	-3.6%	10µM*	?
COc1ccc(N2CCN(S(=O)(=O)c3ccc4oc(=O)c5ncn(C)c5c4c3)CC2)cc1	/	/	-2.1%	/	/
COc1cccc(NC(=O)Cn2c(=O)c3cccn3c3ccc(F)cc32)c1	/	/	-4.2%	/	/
COc1cc(NC(=O)Cn2ncc(Cl)c(Cl)c2=O)c(C)cc1[N+](=O)[O-]	1.5	-63.2%	3.1%	7.08µM*	2µM*
Cc1ccc(NC(=O)c2ccc(COc3ccc4c(c3)CCC4)cc2)c(C)c1	5.1	7.1%	-2.1%	8.91µM*	2.24µM*
CCn1c(SCC(=O)NCc2ccco2)nc2ccccc2c1=O	13.2	-27.3%	-0.1%	19.9%	-0.3%
CC(=O)OCC#CCSc1nc2ccccc2n1C	-2.7	-8.4%	-7.5%	?	12.6µM*
COc1ccc2cc(C(=O)C3CCCN(Cc4cnc(N5CCOCC5)s4)C3)ccc2c1 (centres undefined)	-14.8	-27.8%	-0.8%	-2.5%	6.9%
O=C(COCc1cc(-c2ccc(F)cc2)on1)Nc1cc(F)ccc1F	/	/	0.3%	/	/
O=Cc1cn(-c2ccccc2)nc1-c1ccc(F)cc1	0.1	-6.9%	6.4%	-2.2%	32.3%
Cc1sc2ncnc(SCC(=O)c3ccc(O)cc3O)c2c1C	-17.7	-32.3%	-4.3%	?	12.6µM*
CCOc1ccc(CCNC(=O)c2cc3c(=O)n(C)c4ccccc4c3n2C)cc1OCC	/	/	-5.0%	/	/
S=c1[nH]nc(COc2ccccc2)n1C1CCCCC1	-14.4	14.0%	16.4%	3.98µM*	1.78µM*
CCC(=O)NC(c1ccco1)c1cc(Cl)c2cccnc2c1O (centres undefined)	0.4	0.0%	-4.8%	2.82µM*	1.41µM*
O=C(Nc1nnc(-c2ccccn2)o1)c1cccc(Br)c1	5.9	16.5%	8.9%	0.891µM*	0.501µM*
S=C(NCc1ccccn1)Nc1ccc(Cl)cc1Cl	-2.7	-38.0%	1.6%	12.6µM*	8.91µM*
O=C(Nc1ccc(S(=O)(=O)Nc2ncccn2)cc1)c1ccc(Br)cc1	/	-9.8%	/	/	/
CCc1ccc(-c2nc(CSCC(=O)NCc3ccco3)c(C)o2)cc1	7.9	6.7%	-0.6%	2µM*	0.398µM*
NC1(C(=O)O)C[C@H](C(=O)O)[C@H](C(=O)O)C1 (some centres undefined)	/	/	/	-6.2%	15.2%
S=C(NCc1ccccc1)N1CCn2cccc2C1c1ccncc1 (centres undefined)	-4.9	-0.5%	0.0%	0.0%	3.98µM*
